Source: PubChem BioAssay (NCI)
The panel holds about 83,000 compounds, 20% with a hit somewhere; the sample as a whole holds those more often.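 Compound tested at a single concentration for 48 hours in 96-well plates; a percent growth value below 10 was scored as active.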 Values without a mark were called inactive. Activity calls are given as the source filed them.

How the values were obtained:
Assay in all cases: NCI-60 one-dose screen, 48 h (100 = growth as untreated, 0 = no growth, -100 = all killed)
Conditions in all cases: 10 µM unless noted
[1] = system: NCI-H23 lung
[2] = system: NCI-H226 lung
[3] = system: NCI-H322M lung
[4] = system: HOP-62 NSCLC
[5] = system: NCI-H460 lung
[6] = system: HOP-92 NSCLC
[7] = system: NCI-H522 lung
[8] = system: 786-0 renal
[9] = system: COLO 205 colon
[10] = system: DU-145 prostate
[11] = system: K-562 leukemia
[12] = system: MALME-3M melanoma
[13] = system: MDA-MB-231 breast
[14] = system: RXF 393 renal
[15] = system: SF-268 CNS
[16] = system: SF-295 CNS
[17] = system: SF-539 CNS
[18] = system: UACC-257 melanoma
[19] = system: M14 melanoma
[20] = system: A549/ATCC NSCLC

Compound | growth [1] | growth [2] | growth [3] | growth [4] | growth [5] | growth [6] | growth [7] | growth [8] | growth [9] | growth [10] | growth [11] | growth [12] | growth [13] | growth [14] | growth [15] | growth [16] | growth [17] | growth [18] | growth [19] | growth [20]
CN(C)CC(=O)Nc1ccc2ncnc(Nc3ccc(Oc4cccc(C(F)(F)F)c4)c(Cl)c3)c2c1 | 75.9% | 80.7% | 45.3% | 76.5% | 8.52% (active) | 37.9% | 67.7% | 59.4% | 35.9% | 48.2% | 3.41% (active) | 69.7% | 49.1% | 50.6% | 61.3% | 90.3% | 90.8% | 85.6% | 59.5% | –
O=C(Cn1c2c(c3ccccc31)CCCC2)Nc1ccc(-c2nc3ccccc3s2)cc1 | 94.5% | 106% | 101% | 102% | 101% | – | 94.9% | 109% | 104% | 98.8% | 74.4% | 105% | 96% | 105% | 97.6% | 103% | 102% | 106% | 108% | 105%
C=C(C)[C@@H]1CC[C@]2(C(=O)N3CCN(C)CC3)CC[C@]3(C)[C@H](CC[C@@H]4[C@@]5(C)CC(=C/c6ccncc6)/C(=N/O)C(C)(C)[C@@H]5CC[C@]43C)[C@@H]12 | 78.1% | 88.4% | 75.1% | 96.8% | 69.5% | – | 69% | 74.6% | 80.8% | 77.1% | 34.4% | 87.4% | 65.7% | 71.9% | 63% | 91.6% | 83.6% | 85.8% | 94.5% | 73.9%
CC(C)(C)[Si](C)(C)O[C@H]1C(=O)C=CN2CC=C[C@@H]12 | 93.3% [100 µM] | 94.4% [100 µM] | 104% [100 µM] | 111% [100 µM] | 103% [100 µM] | – | 91.7% [100 µM] | 105% [100 µM] | 122% [100 µM] | 108% [100 µM] | 105% [100 µM] | 106% [100 µM] | 105% [100 µM] | 109% [100 µM] | 101% [100 µM] | 94.1% [100 µM] | 99.4% [100 µM] | 93.6% [100 µM] | 108% [100 µM] | 110% [100 µM]
CCOC(=O)c1cn2ncnc(Oc3ccc(NC(=O)NC4CCCCC4)c(Cl)c3)c2c1C | 68.8% | 92.6% | 85.2% | 79.9% | 96.4% | – | 67.1% | 81.6% | 96.9% | 96% | 82.6% | 58% | 58.2% | 83.8% | 84.9% | 96.7% | 51.2% | 90% | – | 58.7%
N#CC1=C(c2ccc(Cl)cc2)Nc2c(c(-c3ccc(Cl)cc3)nn2-c2ccccc2)C12C(=O)Nc1ccc(Cl)cc12 (configuration not stated) | 42.3% | 67% | 83.3% | 65% | 35.5% | -3.13% (active) | 25.7% | 59.1% | 51% | 76.6% | 24.3% | 77% | 50.1% | 21.3% | 38.2% | 23.2% | 74.2% | 63.4% | 41.9% | –
O=C1c2cccnc2C(=O)c2c1c(C(=O)NCCCN1CCCCC1)c1ccccn21 | -36.1% (active) | -39.8% (active) | -35.9% (active) | -37.5% (active) | -69.9% (active) | -30.5% (active) | -51% (active) | 5.99% (active) | -82.2% (active) | -94.4% (active) | -25.4% (active) | -92.6% (active) | -3.12% (active) | -39.5% (active) | -13% (active) | -13.6% (active) | -61.2% (active) | -82.8% (active) | -88.1% (active) | –
